Several values for one entry are separate records, joined by “and”; a condition that tells them apart may be missing. Equal entries are not always repeated. Activity calls are given as the source filed them.

In one experiment the target is Albumin (Bos taurus) (UniProt P02769). Briefly: bovine serum albumin binders on microarray, profiling panel, artefact control for SMM control protein annotation, biochemical, small-molecule microarray, Alexa647 label, 635/667 nm fluorescence (AID 1118).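 Also: score merges 667 nm emission intensity and signal-to-noise per printed compound spot.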 To be noted: BSA-A647 binding, fluorescence 635 nm, higher = more signal.
Experiment [1] is described as follows: small-molecule microarray binders of probe aXIP, primary screen, biochemical, NeuroSMM set, 635/667 nm fluorescence (AID 1119).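 Also: probe is the protein aXip251-270 applied at 1 µg/mL to compound-printed slides; binding of probe to printed compounds measured as 667 nm fluorescence plus signal to noise.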 The following applies: higher = more signal, called active from +8 up or from −8 down.
Experiment [2] can be described thus: small-molecule binders of probe aNOTCH3, primary screen, biochemical, small-molecule microarray, 635/667 nm fluorescence (AID 1120).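 Also: probe is a biotin-tagged antibody raised against NOTCH3 rather than NOTCH3 protein; score merges spot fluorescence near 667 nm with spot signal to noise.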 The following applies: higher = more signal.
A short description of experiment [3]: small-molecule binders of probe aNOTCH2, primary screen, biochemical, small-molecule microarray, 635/667 nm fluorescence (AID 1121).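 Also: score merges feature fluorescence read at 667 nm with its signal to noise.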 To be noted: higher = more signal.
In experiment [4] the target is Carbonic anhydrase 2 (Homo sapiens) (UniProt P00918). Briefly: CAII small-molecule binders, profiling panel, biochemical, small-molecule microarray, Alexa647-labelled CAII (AID 1122). To be noted: CAII-A647 binding fluorescence, higher = more signal.
Experiment [5] in a line: COS7 lysate on small-molecule microarray, probe aHis, 635 nm (AID 1123).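 Also: z-score combines 667nm fluorescence intensity with signal-to-noise per printed compound spot.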 The following applies: COS7 cell lysate, fluorescence, higher = more signal.
Experiment [6] in a line: compound binding in COS7 lysate, probe aLAP1, primary screen, cell lysate, small-molecule microarray (AID 1124).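 Also: lysate comes from COS7 cells expressing LAP1 and is applied at 0.3 µg/mL; score merges spot fluorescence near 667 nm with signal-to-noise over triplicate slides.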 The following applies: probe aLAP1, fluorescence, higher = more signal.
The next experiment has as its system Sam68 (KHDRBS1). Briefly: Sam68 small-molecule binders, primary screen, biochemical, small-molecule microarray, 635 nm fluorescence (AID 1125).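 Also: score merges 667 nm channel intensity with signal to noise over triplicate slides.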 The following applies: small-molecule microarray binding, higher = more signal.
For experiment [7], the system named is Chordin-like protein 2 (CHRDL2). Briefly: CHRDL2 small-molecule binders, primary screen, biochemical, small-molecule microarray, 635 nm fluorescence (AID 1126).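 Also: printed compound slides probed with Chrdl2 protein at 4 µg/mL for 1 h at 4 C; score merges 667 nm emission intensity with signal to noise over three replicate slides.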 To be noted: small-molecule microarray binding, fluorescence 635 nm; higher = more signal.
Experiment [8] has as its target Concanavalin-A (Canavalia ensiformis) (UniProt P02866). The experiment can be described thus: ConA small-molecule binders, primary screen, artefact control for SMM control protein annotation, biochemical, small-molecule microarray, Alexa647 label, 635 nm (AID 1127).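 Also: z combines 667 nm emission intensity with signal-to-noise across three replicate slides.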 The following applies: ConA-A647 binding fluorescence, higher = more signal.

Sequence of Concanavalin-A (Canavalia ensiformis) (P02866 whole entry, looked up): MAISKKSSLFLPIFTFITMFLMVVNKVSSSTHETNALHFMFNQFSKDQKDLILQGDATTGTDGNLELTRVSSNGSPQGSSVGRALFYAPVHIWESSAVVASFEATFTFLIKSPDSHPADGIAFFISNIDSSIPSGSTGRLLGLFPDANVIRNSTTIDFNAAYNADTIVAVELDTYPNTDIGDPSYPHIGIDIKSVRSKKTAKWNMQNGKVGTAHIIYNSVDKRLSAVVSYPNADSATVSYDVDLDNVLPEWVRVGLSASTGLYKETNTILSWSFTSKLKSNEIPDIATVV
Sequence of Albumin (Bos taurus) (P02769 whole entry, looked up): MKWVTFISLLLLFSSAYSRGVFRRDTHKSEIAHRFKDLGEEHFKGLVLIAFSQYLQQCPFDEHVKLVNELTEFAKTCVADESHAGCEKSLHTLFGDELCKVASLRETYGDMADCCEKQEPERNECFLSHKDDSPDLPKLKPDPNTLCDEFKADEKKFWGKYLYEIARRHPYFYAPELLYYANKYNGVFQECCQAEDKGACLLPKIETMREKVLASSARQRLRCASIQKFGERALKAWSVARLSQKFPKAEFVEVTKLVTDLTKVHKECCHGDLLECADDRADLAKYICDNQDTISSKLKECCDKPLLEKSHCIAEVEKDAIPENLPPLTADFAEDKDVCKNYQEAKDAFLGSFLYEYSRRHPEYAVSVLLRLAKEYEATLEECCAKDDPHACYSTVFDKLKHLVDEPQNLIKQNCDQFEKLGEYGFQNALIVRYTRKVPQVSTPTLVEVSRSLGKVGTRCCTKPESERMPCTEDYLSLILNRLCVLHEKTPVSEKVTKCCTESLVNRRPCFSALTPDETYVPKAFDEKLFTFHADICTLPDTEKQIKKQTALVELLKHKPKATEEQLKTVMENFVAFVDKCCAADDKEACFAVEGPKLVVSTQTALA

Regarding `CCCCN1CC=CC23O[C@@H]4C=CCCOC(=O)C4[C@H]2C(=O)N(C(C)CO)[C@@H]3C1=O` (stereo not given in full), the composite z-score in the experiment with Albumin (Bos taurus) is -0.12 and -0.441; in [2], -0.222 and -0.0647; in [3] it was -0.21 and -0.147; in experiment [4], 0.837 and 0.777; in experiment [5] it was 0.462 and 0.472; in experiment [6], 0.216 and 0.436. For the same molecule, the composite z-score was 0.206 and -0.0241 in the experiment with Sam68 (KHDRBS1); 0.375 and -0.0584 in experiment [7]; -1.63 and 0.0212 in experiment [8]. Besides, in experiment [1], the composite Z-score is -0.238 (inactive) and -0.166 (inactive).

Take `CC(CO)N1C(=O)[C@@H]2C3C(=O)OCCC=C[C@H]3OC23C=CCN(CCN2CCOCC2)C(=O)[C@@H]13` (stereo not given in full): the composite z-score with Albumin (Bos taurus) was 0.417 and -0.264; in [2] it was -0.225 and 0.604; in [3], -0.113 and -0.147; in [4], 0.819 and 0.787; in [5] it was -0.144 and 2.41; in experiment [6] it was -0.657 and 0.721. For the same molecule, the composite z-score in the experiment on Sam68 (KHDRBS1) was -0.495 and 1.14; in [7], -0.184 and -0.565; in experiment [8], 0.116 and 0.686. In experiment [1], the composite Z-score is 0.102 (inactive) and -0.135 (inactive).

With `C=CC[C@@H](O)c1ccc(O)c(F)c1`, the composite z-score in the experiment with Albumin (Bos taurus) was 0.27 and 0.242; in experiment [2], -0.478 and -0.553; in experiment [3], -0.214 and -0.196; in experiment [4], 0.818 and 0.758; in experiment [5] it was -0.301 and -0.323; in [6] it was -0.0711 and -0.495. Besides, the composite z-score in the experiment on Sam68 (KHDRBS1) was -0.601 and -0.896; in [7], -1.22 and -1.15; in [8] it was -1.51 and -1.15. The composite Z-score in experiment [1] was 0.276 (inactive) and 0.895 (inactive).

With `CCOC(=O)C[C@H]1[C@H](OC(=O)c2ccccc2-c2ccccc2)[C@@H](NC(=O)Cc2ccc(OC)cc2)c2cc(OCCCO)ccc2N1C(=O)Cc1ccc(OC)cc1`, the composite z-score is 0.56 and -0.0815 with Albumin (Bos taurus); 0.23 and 0.0762 in experiment [2]; 0.0922 and -0.189 in [3]; 0.285 and -0.324 in experiment [4]; 0.324 and 0.46 in experiment [5]; 0.621 and -0.153 in experiment [6]. The composite z-score in the experiment on Sam68 (KHDRBS1) is 0.821 and -0.28; in experiment [7] it was -0.362 and -0.24; in experiment [8], 0.712 and -1.55. Moreover, the composite Z-score in experiment [1] is 0.376 (inactive) and -0.265 (inactive).

Consider `CC(C)=NOC[C@@H](O)COCc1ccco1`, for which the composite z-score is -0.206 with Albumin (Bos taurus); -0.0328 in experiment [2]; -0.132 in [3]; -0.637 in experiment [4]; -0.115 in experiment [5]; -0.353 in [6]. The composite z-score with Sam68 (KHDRBS1) was -2.3; in experiment [7], 0.397; in [8], -0.703. Moreover, the composite Z-score in experiment [1] is 1.56 (inactive).

In the case of `C[C@@H]1CC[C@@H](C(=O)O)N[C@H]1c1ccc(-c2ccco2)cc1`, the composite z-score was 0.0852 in the experiment with Albumin (Bos taurus); 0.0458 in experiment [2]; -0.16 in experiment [3]; 0.812 in experiment [4]; 0.01 in experiment [5]; -0.103 in experiment [6]. The composite z-score was 0.108 with Sam68 (KHDRBS1), 1.1 in experiment [7] and 0.529 in [8]. Also, in experiment [1], the composite Z-score was -0.122 (inactive).

As to `C=C[C@H](C)[C@@H](O)c1ccc(OCCO)cc1`, the composite z-score in the experiment with Albumin (Bos taurus) was 0.746 and -0.0233; in experiment [2], -0.494 and -0.481; in [3], -0.238 and -0.14; in experiment [4], 0.743 and 0.6; in experiment [5] it was -0.135 and -0.25; in [6] it was -1.16 and -0.0942. Besides, the composite z-score in the experiment with Sam68 (KHDRBS1) was -1.42 and -0.873; in experiment [7], -1.32 and -0.668; in [8], -1.1 and -0.494. For the same molecule, the composite Z-score in [1] was -0.288 (inactive) and -0.162 (inactive).

In the case of `CO[C@@H]1COC(=O)[C@H](Cc2ccccc2)NC(=O)CC=C[C@@H](C)[C@H](OC)COC(=O)[C@@H](C)NC(=O)CC=C[C@H]1C`, the composite z-score in the experiment with Albumin (Bos taurus) was -1.24 and 0.871; in experiment [2] it was 0.0522 and -0.023; in experiment [3], -0.173 and -0.214; in [4], -0.0035 and 0.27; in [5] it was -0.0816 and -0.0434; in experiment [6], -0.502 and 0.07. Also, the composite z-score with Sam68 (KHDRBS1) is 1.09 and 0.672; in experiment [7], 1.03 and 1.43; in experiment [8], -0.85 and -0.233. Besides, the composite Z-score in experiment [1] is -0.17 (inactive) and -0.452 (inactive).

In the case of `CCOC(=O)NN=C1C[C@@H](O)[C@@H](O)[C@@H]2[C@@H]3C(=O)N(Cc4ccc5c(c4)OCO5)C(=O)[C@@H]3CC[C@@H]12`, the composite z-score with Albumin (Bos taurus) was 0.397; in [2] it was -0.141; in experiment [3], -0.0349; in experiment [4], -0.158; in experiment [5], 0.257; in experiment [6], -0.377. The composite z-score in the experiment on Sam68 (KHDRBS1) was determined as 0.789; in [7] it was 0.171; in experiment [8] it was 0.837. Besides, the composite Z-score in [1] is 0.221 (inactive).

For the molecule `C=CCN(CCCC)C(=O)C1N(CCOCCO)C(=O)C2C(C(=O)O)C3C=CC21O3` (stereo not given), the composite z-score was -0.994 and -2.32 in the experiment with Albumin (Bos taurus); -0.372 and -0.457 in experiment [2]; -0.211 and -0.185 in experiment [3]; 1.01 and 0.811 in [4]; 0.806 and -0.742 in experiment [5]; 0.675 and 0.0426 in experiment [6]. Further, the composite z-score in the experiment on Sam68 (KHDRBS1) was -1.11 and -1.43; in experiment [7] it was -1.67 and -1.1; in [8], -0.268 and -1.9. Also, the composite Z-score in [1] was 0.0673 (inactive) and 0.289 (inactive).

These data come from PubChem BioAssay.
